In PubChem BioAssay AID1159580 (chemical genetic matrix, 2015):
About 2,000 (36%) of roughly 5,500 compounds were called active. About 18% were inconclusive and are not listed. Cut-off read from the data, not from the text of the source: active = normalized growth mostly below about 0.91 (no sharp cut-off); inconclusive = no clear call, values can overlap the other calls; inactive = mostly above about 0.92. The list shows a part of the results.

Assay: chemical genetic growth profiling, strain panel (AID 1159580);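 note: tested at 20 µM; growth read once vehicle control cultures reached saturation at 30 °C; 1 = growth at the plate median or of vehicle wells; lower values mean less growth of the strain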
Conditions: S. cerevisiae deletion strains, growth OD
[1] = locus YAL040C, strain CLN3, hits give low values
[2] = locus YCL061C, strain MRC1 (second series), hits give low values
[3] = locus YDR363W, strain ESC2, hits give low values
[4] = locus YER002W, strain NOP16, hits give low values
[5] = locus YGR229C, strain SMI1, hits give low values
[6] = locus YMR263W, strain SAP30, hits give low values
[7] = locus YNL128W, strain TEP1, hits give low values
[8] = locus YNL175C, strain NOP13, hits give low values
[9] = locus YNL197C, strain WHI3, hits give low values
[10] = locus YNL224C, strain SQS1, hits give low values
[11] = locus YNL322C, strain KRE1, hits give low values
[12] = locus YOR083W, strain WHI5 (second series), hits give low values
[13] = locus YPL055C, strain LGE1, hits give low values
[14] = locus YPL241C, strain CIN2, hits give low values
[15] = locus YMR307W, strain GAS1, hits give low values

Measured: normalized growth

O=C(Nc1cc(C(=O)Nc2ccc(S(=O)(=O)O)cc2S(=O)(=O)O)cc(C(=O)Nc2ccc(S(=O)(=O)O)cc2S(=O)(=O)O)c1)Nc1cc(C(=O)Nc2ccc(S(=O)(=O)O)cc2S(=O)(=O)O)cc(C(=O)Nc2ccc(S(=O)(=O)O)cc2S(=O)(=O)O)c1
inactive: locus YAL013W, strain DEP1, hits give low values 0.995 | [1] 1.01 | [2] 0.998 | locus YDR150W, strain NUM1, hits give low values 0.997 | [3] 0.954 | [4] 1.02 | locus YGR078C, strain PAC10, hits give low values 0.987 | [5] 0.995 | [6] 0.99 | [7] 1 | [8] 1.01 | [9] 1.01 | [10] 0.993 | [11] 1.02 | [12] 0.993 | [13] 0.968 | [14] 1.01

CC(C)(C)c1o[nH]c(=O)c1CC(N)C(=O)O (stereo not given)
inactive: [1] 1.03 | [2] 1.01 | [4] 1 | [15] 0.968 | [7] 1 | [8] 1 | [9] 0.991 | [10] 0.992 | [11] 0.997 | [12] 1 | [14] 1.02

CC1=C[C@@H]2c3cccc4[nH]cc(c34)C[C@H]2N(C)C1
inactive: [1] 0.988 | [4] 0.993 | locus YJR075W, strain HOC1, hits give low values 1 | [6] 0.996 | [15] 1.01 | [8] 1 | [9] 1.01 | [10] 0.987 | [12] 1

Clc1cc(I)cc(Cl)c1NC1=NCCN1
inactive: [1] 1.01 | [2] 1.01 | [3] 1.02 | [4] 1.01 | [15] 0.987 | [8] 1.01 | [9] 1.01 | [10] 1.01 | [12] 1.06 | [13] 0.986

N=S(=O)(O)Cc1noc2ccccc12
inactive: [1] 0.966 | [2] 1 | [3] 1.03 | [4] 1.01 | [5] 1.01 | [15] 1.01 | [7] 1.05 | locus YNL153C, strain GIM3, hits give low values 0.998 | [8] 0.996 | [9] 1.02 | [10] 1.01 | [12] 1 | [14] 1.01
